These results are taken from PubChem BioAssay (NCI).

Molecules are shown by their SMILES. The panel holds about 83,000 compounds, 20% with a hit somewhere; the sample as a whole holds those more often.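 Results are percent growth after 48 hours of single-concentration exposure. 100 means growth as in untreated cells, lower positive values show inhibition; negative values down to -100 show cell death.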 Values without a mark were called inactive. Activity calls are given as the source filed them. The calls were made as follows: active = growth percent below 10; inactive = the rest.

Common to all, as to experiment: NCI-60 one-dose screen, 48 h (100 = growth as untreated, 0 = no growth, -100 = all killed)
Holding throughout (conditions): 10 µM unless noted

The subject of test [1] is NCI-H23 lung.
In test [2] the test system is NCI-H226 lung.
Test [3] concerns NCI-H322M lung.
Test [4] concerns HOP-62 NSCLC.
Test [5] concerns NCI-H460 lung.
Test [6] concerns HOP-92 NSCLC.
The test system of test [7] is NCI-H522 lung.
For test [8], the system named is A549/ATCC NSCLC.
For test [9], the system named is 786-0 renal.
The subject of test [10] is COLO 205 colon.
For test [11], the system named is DU-145 prostate.
Test [12] has as its system K-562 leukemia.
Test [13] deals with MALME-3M melanoma.
For test [14], the system named is MDA-MB-231 breast.
Test [15] has as its system RXF 393 renal.
Test [16] deals with SF-268 CNS.
Test [17] relates to SF-295 CNS.
The test system of test [18] is SF-539 CNS.
The subject of test [19] is UACC-257 melanoma.
In test [20] the test system is M14 melanoma.

For the compound `CC[C@H](Nc1nc(N)nc(C)c1C#N)c1nc2cccc(NCCCCCC(=O)NO)c2c(=O)n1-c1ccccc1`, the growth in test [1] was 73.3%; in test [2], 75%; in [3], 75.9%; in test [4] it was 66.2%; in test [5], 77%; in test [6], 27.2%. The growth in [7] was 53.2%; in [8] it was 79.3%; in [9] it was 27.5%; in test [10] it was 86.2%; in test [11], 69.5%; in test [12] it was 77.1%. The growth in test [13] was 52.6%; in test [14], 61.8%; in [15], -6.92% (active); in test [16] it was 55.7%; in [17] it was 22.9%; in [18] it was 45.9%. Further, the values for the growth in [19] and in test [20] were 54.4% and 71.3%, respectively.
Consider `COc1ccccc1NC(=O)c1ccc(/C=C/C(=O)c2nccn2C)cc1`, for which the growth was -35.7% (active) in test [1]; 24.6% in [2]; -93.4% (active) in test [3]; -49.5% (active) in test [4]; -43.5% (active) in test [5]; -24.3% (active) in [6]. For the same compound, the growth is -44.8% (active) in [7]; -0.305% (active) in test [8]; -48.4% (active) in test [9]; -53.1% (active) in test [10]; -88.2% (active) in [11]; 2.11% (active) in test [12]. Also, the growth in test [13] was -19.9% (active); in test [14] it was -27% (active); in test [15] it was -71.1% (active); in test [16] it was -61.3% (active); in [17] it was -87.8% (active); in test [18], -90.6% (active). Besides, the growth in test [19] is -2.34% (active); in [20] it was -61.2% (active).
For `Cc1ncc(C(=O)Nc2ccc(CN3CCN(C)CC3)c(C(F)(F)F)c2)cc1C#Cc1cnc(N)c2cnccc12`, the growth in test [1] is 9.05% (active); in test [2], 12.1%; in [3], 14.8%; in test [4], -21.8% (active); in test [5], -53.9% (active); in test [6], 34.2%. Moreover, the growth in test [7] was -0.528% (active); in test [8], 13.3%; in test [9] it was 14%; in test [10] it was -27% (active); in [11] it was 13.5%; in [12], 25.1%. Further, the growth in test [13] was -26.1% (active); in test [14], -63.4% (active); in test [15], -34.3% (active); in test [16], 14.6%; in [17] it was 23.6%; in test [18] it was -76.2% (active). The results for the growth in test [19] and in test [20] were -16.8% (active) and -78.5% (active), respectively.
`N#Cc1c(NC(=O)c2cccs2)[n+]([O-])c2ccc(Cl)cc2[n+]1[O-]`: the growth in [1] is 103%; in [2], 92.1%; in test [3], 108%; in [4] it was 95.7%; in test [5] it was 113%; in test [6], 94.8%. The growth is 93.7% in test [7]; 122% in test [8]; 107% in test [9]; 113% in [10]; 121% in test [11]; 106% in test [12]. Further, the growth is 92% in [13]; 82.7% in test [14]; 127% in [15]; 106% in [16]; 93.8% in [17]; 108% in test [18]. Besides, the growth is 120% in [19] and 80.2% in test [20].
On to `COc1cccc(Nc2ccnc3[nH]c4ccc([N+](=O)[O-])cc4c23)c1`, for which the growth is 64.5% in test [1]; 48.7% in [2]; 84.3% in test [3]; 34.6% in test [4]; 30.7% in test [5]; 31.5% in test [6]. In addition, the growth was 30.4% in test [7]; 37% in [8]; 25.7% in test [9]; 51.7% in test [10]; 76.9% in test [11]; 19% in test [12]. Moreover, the growth is 53% in test [13]; 60.1% in test [14]; 33.5% in [15]; 60.7% in test [16]; 45.5% in test [17]; 48.9% in test [18]. For the same compound, the growth in [19] is 57.4%; in test [20], 34%.
Take `COc1ccc(Cl)cc1Nc1nc(C(F)(F)F)ccc1C(=O)N/N=C/c1ccccc1Cl`: the growth was 16.9% in test [1]; 17.3% in test [2]; 1.34% (active) in test [3]; 18.3% in test [4]; 4.25% (active) in [5]; -47.7% (active) in test [6]. Besides, the growth in [7] was -13.9% (active); in test [8], 10.9%; in [9], 11.8%; in [10], -59.5% (active); in [11] it was 14.6%; in test [12] it was 2.37% (active). Moreover, the growth is 11% in test [13]; -7.46% (active) in test [14]; 0.498% (active) in test [15]; 13.6% in test [16]; -12.1% (active) in [17]; -7.07% (active) in [18]. Also, the growth was 2.7% (active) in test [19] and 15.2% in [20].
On to `CCn1cc(CNc2ccc(C(=O)Nc3cc4cc(OC)c(OC)cc4c(C)n3)cc2)c(C)n1`, for which the growth in test [1] was 9.61% (active); in test [2], 20.5%; in test [3], 85.1%; in test [4] it was 12.8%; in [5], 58.1%; in test [6], 78.6%. Moreover, the growth in test [7] was -10.1% (active); in [8], 29.5%; in test [9], 70.9%; in test [10], 28.9%; in test [11], 56.3%; in test [12], 15.6%. The growth in [13] was 25.2%; in test [14], 74.7%; in test [15] it was 90.9%; in test [16], 48.6%; in [17] it was 30.4%; in test [18], 75.5%. Also, the growth was 48.1% in test [19] and 22.1% in test [20].
